For 22 compounds, inhibition results are on record in PubChem BioAssay.

A number with no mark means an inactive call. How the calls were made is not given here.

Sequence of Pantothenate synthetase (Mycobacterium tuberculosis (strain ATCC 25618 / H37Rv)) (P9WIL5 whole entry, looked up): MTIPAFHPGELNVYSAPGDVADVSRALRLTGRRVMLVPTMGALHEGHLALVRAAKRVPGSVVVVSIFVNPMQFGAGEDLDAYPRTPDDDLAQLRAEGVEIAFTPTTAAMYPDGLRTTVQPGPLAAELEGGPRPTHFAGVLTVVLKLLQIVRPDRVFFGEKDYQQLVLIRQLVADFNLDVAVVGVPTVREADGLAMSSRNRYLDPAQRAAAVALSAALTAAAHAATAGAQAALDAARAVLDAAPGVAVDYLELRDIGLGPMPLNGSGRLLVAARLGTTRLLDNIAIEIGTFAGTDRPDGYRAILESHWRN

The experiment concerns the target Pantothenate synthetase (Mycobacterium tuberculosis (strain ATCC 25618 / H37Rv)) (UniProt P9WIL5). Briefly: Coupled enzyme confirmation of inhibitors against recombinant Mtb PanC (AID 375).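 Further: 0% = full reaction with vehicle and 100% = no enzyme background.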 The following applies: coupled enzyme assay; at 10 µM, stronger effect = higher value.
As usually defined, the inhibition is the relative decrease from the control value, in per cent. For the compound `O=C(CN(Cc1ccc(F)cc1)C(=O)Cn1nnc2ccccc21)NCC1CCCO1` (configuration not stated), the inhibition is 0%.
Next, `CC1Cc2ccccc2N1S(=O)(=O)c1cccc(C(=O)OCC(=O)NC2CCS(=O)(=O)C2)c1` (configuration not stated): 0%.
With `CN1CCN(CCCNC(=O)Cn2ncc3c4ccccc4n(C)c3c2=O)CC1`, the inhibition is 0%.
Next, `COc1ccc(-c2noc(CN3CCC(Cc4ccccc4)CC3)n2)cc1`: 0%; `Cc1cc(C)c(NC(=O)Cn2cc3c(n2)CCCC3)c(C)c1`: 0%; `Cc1ccc(NC(=O)N2CCC(c3nc4c(nnn4Cc4cccc(Cl)c4)c(=O)[nH]3)CC2)cc1`: 0%.
As for `O=C(O)CCc1ccc(-c2cccs2)n1CCC(=O)O`, the figure is 1%.
In the case of `Cc1ccc2[nH]c(=O)c3cc(C(=O)NCCN4CCN(C)CC4)sc3c2c1`, the inhibition is 0%.
In the case of `O=c1cc(CSc2nnc(COc3ccc(Cl)cc3)o2)c2ccccc2[nH]1`, the inhibition is 3%.
In the case of `CN1CCN(C(=O)CCC(=O)c2ccc(F)cc2)CC1`, the inhibition is 9%.
On to `O=C(CN1CCN(c2ncc(C(F)(F)F)cc2Cl)CC1)Nc1ccc2c(c1)OCO2`, for which the inhibition is 0%.
Next, `Cc1ccc2c(C)nc(NC3=NCN(C(C)C)CN3)nc2c1`: 0%; `Cc1[nH]c2ccccc2c1Cc1nnc(SCC(=O)NCc2ccco2)o1`: 1%; `CCCN(CCC)C(=O)CSc1nc2ccccc2c(=O)n1C1CCCC1`: 7%.
Next, `CC1(C)CC(=O)C2=C(C1)NC(=O)CC2c1ccc(N(CCC#N)CCC#N)cc1` (configuration not stated): 9%.
Next, `O=C(CNCCC1=CCCCC1)Nc1ccccc1N1CCCCC1`: 0%.
Regarding `CC(NC(=O)NC12CC3CC(CC(C3)C1)C2)C1CCCO1` (configuration not stated), the inhibition was 5%.
As to `Nc1nc(C(=O)N2CCOCC2)nn1S(=O)(=O)c1ccc(Cl)cc1`, the inhibition was 0%.
Regarding `CC(c1nnc(SCC(=O)Nc2sccc2C#N)n1-c1ccc(Cl)cc1)N(C)C` (configuration not stated), the inhibition was 0%.
Next, `C=C(CC)C(=O)c1ccc(OCC(=O)O)c(Cl)c1Cl`: 0%; `CC(=O)N1CCc2cc(S(=O)(=O)NCCC3=CCCCC3)ccc21`: 2%.
As for `O=c1c2nnn(Cc3ccccc3)c2ncn1-c1ccccc1`, the figure is 0%.
